Screens (PubChem BioAssay)
In the library only some 1.5% were active in any assay of this set; here they are far more common.
cardiac RTF act: cardiac RTF calcium sensitivity activators, primary screen, biochemical, IANBD-TnC fluorescence, EC20 calcium; Troponin I, cardiac muscle (Homo sapiens) + Troponin T, cardiac muscle (Homo sapiens) + …; IANBD-labeled TnC RTF fluorescence at EC20 calcium; 0% EC20 calcium, 100% full calcium; activation, % at 7.2 µM; actives 0.24% (n = 340,000);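 active = activation above the mean over all tested compounds plus 3 SD, cut at about 30% in these data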;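 note: rise in fluorescence read as greater calcium sensitivity of cardiac thin filaments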
IDE cell activ: human IDE activators in live cells, primary screen, fluorescence polarization, HEK cells, FAbeta-B substrate | Insulin-degrading enzyme (Homo sapiens), P14735 | FAbeta-B cleavage; 0% vehicle, 100% cell-free pure enzyme wells | activation, % at 5.96 µM | actives 0.073% (n = 340,000) | AID 493087, 2011;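 active = activation above the mean of all tested compounds plus 3 SD, set per screening campaign, cut at about 17% in these data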
Target sequence (P14735 whole entry, looked up): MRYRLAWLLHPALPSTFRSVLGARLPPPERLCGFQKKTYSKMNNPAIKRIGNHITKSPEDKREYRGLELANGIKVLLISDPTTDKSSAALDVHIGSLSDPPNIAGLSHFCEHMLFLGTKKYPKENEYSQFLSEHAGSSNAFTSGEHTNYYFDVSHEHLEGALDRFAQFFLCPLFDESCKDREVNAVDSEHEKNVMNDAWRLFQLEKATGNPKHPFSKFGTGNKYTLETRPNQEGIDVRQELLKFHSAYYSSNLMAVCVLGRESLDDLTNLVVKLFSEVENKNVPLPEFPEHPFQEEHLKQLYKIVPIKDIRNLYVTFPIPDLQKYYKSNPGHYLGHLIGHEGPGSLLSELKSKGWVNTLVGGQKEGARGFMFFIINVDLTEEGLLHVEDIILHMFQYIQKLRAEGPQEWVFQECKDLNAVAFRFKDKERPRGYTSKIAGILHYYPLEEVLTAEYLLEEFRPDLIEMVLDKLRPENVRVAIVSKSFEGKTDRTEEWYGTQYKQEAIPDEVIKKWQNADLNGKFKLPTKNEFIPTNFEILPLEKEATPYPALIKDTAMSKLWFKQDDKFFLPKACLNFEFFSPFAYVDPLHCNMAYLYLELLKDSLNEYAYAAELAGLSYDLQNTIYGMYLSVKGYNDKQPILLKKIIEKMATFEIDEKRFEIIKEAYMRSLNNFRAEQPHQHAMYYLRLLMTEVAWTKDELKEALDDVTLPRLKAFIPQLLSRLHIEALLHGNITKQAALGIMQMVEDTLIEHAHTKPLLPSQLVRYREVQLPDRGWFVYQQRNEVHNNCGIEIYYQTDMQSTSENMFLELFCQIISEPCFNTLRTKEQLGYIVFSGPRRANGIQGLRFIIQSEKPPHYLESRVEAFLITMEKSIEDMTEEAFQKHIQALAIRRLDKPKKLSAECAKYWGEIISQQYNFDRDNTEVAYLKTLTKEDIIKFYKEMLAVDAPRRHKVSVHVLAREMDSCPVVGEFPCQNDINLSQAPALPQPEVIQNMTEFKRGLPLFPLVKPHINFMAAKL
CRFBP-R2 agonist: agonists of CRF-BP/CRF-R2 complex, primary screen, cell-based, HEK293, calcium dye fluorescence, uHTS | CRF-binding protein / CRF receptor 2 complex (human) | calcium dye fluorescence (FLIPR); percent of saturating CRF peptide response | activation, % at 13.2 µM | actives 0.46% (n = 350,000);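 active = activation of at least 50%, plus an integration ratio under a set limit after plate pattern correction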
Cardiac RTF inh: cardiac RTF calcium sensitivity inhibitors, primary screen, biochemical, IANBD-TnC fluorescence, EC70 calcium | inhibition, % at 7.15 µM | actives 0.12% (n = 340,000) | IANBD-labeled cardiac RTF, Ca2+ fluorescence;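 active = inhibition above the mean inhibition of all tested compounds plus 3 SD, cut at about 17% in these data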;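 note: assay run at fixed EC70 calcium of 1.6 mM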
TPT1 inh: Candida albicans TPT1 enzyme inhibitors, primary screen, biochemical, fluorescence polarization. actives 0.81% (n = 300,000). recombinant caTPT1, FP RNA substrate dephosphorylation. tRNA 2'-phosphotransferase TPT1 (Candida albicans SC5314). inhibition, % at 5 µM. AID 1962, 2009;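 active = inhibition above the mean of all tested compounds plus 3 SD, set per screening campaign, cut at about 24% in these data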
IDE cell inh: human IDE inhibitors in live cells, primary screen, fluorescence polarization, HEK cells, FAbetaB substrate; Insulin-degrading enzyme (Homo sapiens), P14735; FAbetaB cleavage; inhibition, % at 5.59 µM; actives 0.41% (n = 320,000); AID 434962, 2010;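 active = percent inhibition above the average of all tested compounds plus 3 SD, set per screening campaign, cut at about 16% in these data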;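 note: IDE supplied by intact live HEK cells; FP after avidin binding of uncleaved biotin substrate so inhibition keeps polarization high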
caTPT1 confirm: Candida albicans TPT1 inhibitors, confirmation, biochemical, fluorescence polarization, triplicate | inhibition, % at 5 µM | shares compounds with TPT1 inh | AID 2149, 2009 | actives 74% (n = 2,400) | recombinant caTPT1, RNase T1 coupled;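 active = inhibition above the primary screen limit, the mean inhibition of all tested compounds plus 3 SD, cut at about 25% in these data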
RNase T1 counter: RNase T1 inhibitors, counter-screen for TPT1 inhibitor project, biochemical, fluorescence polarization | shares compounds with TPT1 inh | RNase T1 cleavage, 1536-well | inhibition, % at 5 µM | actives 83% (n = 2,400) | AID 2153, 2009;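 active = inhibition above the solvent-only control well mean plus 3 SD, limit set per screening run, cut at about 23% in these data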;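 note: inhibitors block cleavage so intact labeled substrate keeps polarization high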
Each line names hits and unclear results; the compound was inactive in the other large screens (follow-up assays come after a bar, where shown).

CC(=O)Nc1ccc(NC2=CC(=O)c3ccccc3C2=O)cc1	none
O=C1/C(=C/c2ccco2)CCc2ccccc21	none
COc1cccc(C(=O)NCC2(c3ccc(OC)c(OC)c3)CCCC2)c1	none
COc1ccc(/C=N/Nc2ccc([N+](=O)[O-])cc2)cc1Cn1cc([N+](=O)[O-])cn1	TPT1 inh 108 | caTPT1 confirm 83 | RNase T1 counter 92
O=C(Nc1cccc(S(=O)(=O)NC2=NCCC2)c1)c1cc(Cl)ccc1[N+](=O)[O-]	none
COc1cccc(C2=CC(c3ccc(N(C)C)cc3)n3ncnc3N2)c1 (stereo not given)	TPT1 inh 38, IDE cell inh 18 (no result: cardiac RTF act, IDE cell activ, CRFBP-R2 agonist, Cardiac RTF inh) | caTPT1 confirm 34 | RNase T1 counter 43
COc1cc(C2CC(=O)Oc3cc(C)cc(C)c32)cc(OC)c1OC (stereo not given)	none (no result: TPT1 inh, IDE cell inh)
COc1ccc(/C=N/NC(=O)c2cc(C(C)(C)C)[nH]n2)cc1COc1ccc(F)cc1F	none
COc1cc(/C=C2\CCC/C(=C\c3ccc(O)c(OC)c3)C2=O)ccc1O	none
Cc1ccc(C2C(C#N)=C(N)SC(N)=C2C#N)c(C)c1	cardiac RTF act 80.5, CRFBP-R2 agonist 133.0, TPT1 inh 151.8 | caTPT1 confirm 78.8 | RNase T1 counter 89.9
COc1cccc(-c2ccc(SCC(=O)NCCc3ccccc3)nn2)c1	TPT1 inh 54 | caTPT1 confirm inactive | RNase T1 counter inactive
O=C(OCCN1C(=O)c2ccccc2C1=O)c1cc(S(=O)(=O)N2CCOCC2)ccc1F	none
O=[N+]([O-])c1ccc(-c2ccc(/C=N/Nc3nc(N4CCCC4)nc(N4CCCC4)n3)o2)cc1	CRFBP-R2 agonist 129.2, TPT1 inh 28.8 | caTPT1 confirm 42.9 | RNase T1 counter 59.1
CCN1/C(=C\C=C2\C(=O)N(C)C(=S)N2C)Sc2ccccc21	TPT1 inh 47 | caTPT1 confirm 60 | RNase T1 counter 73
O=c1/c(=C/c2ccccn2)sc2nc3ccccc3n12	none
CCCCN(C)CC(O)Cn1cc(/C=C/C(=O)c2ccc(OCC)cc2)c2ccccc21 (stereo not given)	none (no result: cardiac RTF act, IDE cell activ, CRFBP-R2 agonist, Cardiac RTF inh)
Cc1ccc(S(=O)(=O)NCc2ccc(C(=O)N3CCCC3)cc2)cc1	TPT1 inh 33.2 | caTPT1 confirm inactive | RNase T1 counter inactive
COc1cccc(-c2cn3nc(C)c(C)nc3n2)c1	TPT1 inh 45 | caTPT1 confirm 45 | RNase T1 counter 55
Cc1cccc(NC(=O)CNC(=O)CCc2nc3sc4c(c3c(=O)[nH]2)CCCC4)c1C	TPT1 inh 32.3 | caTPT1 confirm 43.0 | RNase T1 counter 53.4
CN(C)c1ccc(C2CNC(c3ccc(Cl)c([N+](=O)[O-])c3)c3[nH]c4ccccc4c32)cc1 (stereo not given)	none
C/C(=N/Nc1ccc([N+](=O)[O-])cc1)c1ccc(C)cc1C	TPT1 inh 26.0 | caTPT1 confirm 35.9 | RNase T1 counter 46.7
CNC(=O)/C(C#N)=C/c1c(N2CCCCCC2)nc2ccccn2c1=O	TPT1 inh 36.0 | caTPT1 confirm 51.4 | RNase T1 counter 60.2
CCN(CC)c1ccc(C=C2C(=O)OC(c3ccccc3)OC2=O)cc1 (stereo not given)	none
N#CC1CC(c2ccccc2)Nc2cc(Cl)ccc2N1 (stereo not given)	none
O=C(CC(c1cccs1)S(=O)(=O)c1ccccc1)c1ccc(F)cc1 (stereo not given)	none
Cc1ccc2nc3sc(C(=O)N4CCCc5ccccc54)c(N)c3cc2c1	TPT1 inh 38 | caTPT1 confirm 56 | RNase T1 counter 64
CCCCCCCN1CCC(=O)N([C@H](CO)c2ccccc2)CC1	none
O=C(Nc1ccccc1)OCC(CN1CCCCC1)OC(=O)Nc1ccccc1 (stereo not given)	none
CCC(C)CCN1C(Nc2ccccc2)=NC[C@@H]1C (stereo not given in full)	none
CCN(CC)c1ccc2cc(C(=O)Nc3ccccn3)c(=O)oc2c1	cardiac RTF act 53, CRFBP-R2 agonist 263, TPT1 inh 135 | caTPT1 confirm 109 | RNase T1 counter 112
N#Cc1c(C(F)(F)F)cc(-c2ccco2)nc1SCc1ccccn1	TPT1 inh 26.9 | caTPT1 confirm inactive | RNase T1 counter 23.2
Cc1[nH]n(-c2ccccc2)c(=O)c1/C=N/N(c1ccccc1)c1ccccc1	none
Cc1ccccc1-n1c(SCc2c(C)noc2C)nnc1-c1ccncc1	TPT1 inh 32.5 | caTPT1 confirm inactive | RNase T1 counter inactive
Cc1ccc(/C=C2/SC(=O)N(CC(=O)N3CCOCC3)C2=O)s1	none
CC(C)(C)c1cc(C(=O)C[n+]2ccc(C(=O)NCCCO)cc2)cc(C(C)(C)C)c1O	none
COc1ccc(/C=C2\Oc3cc(OCC(=O)N4CCC[C@H]4C(=O)O)ccc3C2=O)c(OC)c1	cardiac RTF act 30, TPT1 inh 35 | caTPT1 confirm 81 | RNase T1 counter 91
CC(C)c1ccc(N=C2NN=C(c3cccs3)CS2)cc1	TPT1 inh 40 | caTPT1 confirm 42 | RNase T1 counter 50
C/C(=N\NS(=O)(=O)c1ccc([N+](=O)[O-])cc1)c1ccc2c(c1)OCO2	none (no result: TPT1 inh, IDE cell inh)
CCSc1nnc(-c2sc3nnc(-c4ccccc4)c(-c4ccccc4)c3c2N)o1	cardiac RTF act 83, CRFBP-R2 agonist 116, TPT1 inh 42, IDE cell inh 21 | caTPT1 confirm 42 | RNase T1 counter 51
N#C/C(=C\N1CCN(Cc2ccc3c(c2)OCO3)CC1)c1nc2ccccc2s1	TPT1 inh 52.3 | caTPT1 confirm 57.5 | RNase T1 counter 66.0
C=CCn1ccc2c([N+](=O)[O-])cccc2c1=O	none
O=[N+]([O-])c1cccc(C2NCC(c3ccccc3Cl)c3c2[nH]c2ccccc32)c1 (stereo not given)	TPT1 inh 131 | caTPT1 confirm inactive | RNase T1 counter inactive
CCOc1ccccc1NC(=O)c1cc2ccccc2oc1=O	none
N#Cc1ccccc1Cn1c(=O)n(CCC(=O)NCc2ccco2)c(=O)c2ccccc21	TPT1 inh active | caTPT1 confirm inactive | RNase T1 counter 25
Cc1ccc(S(=O)(=O)c2cc(C#N)c(=O)[nH]c2N)cc1	TPT1 inh 33 | caTPT1 confirm inactive | RNase T1 counter 29
